CBX7 inh: CBX7 inhibition, primary AlphaScreen | O95931 | AlphaScreen His6-CBX7 / biotin-H3K27me3 peptide binding; stronger effect = lower value | normalised signal (fraction of DMSO) (no concentration beside the values) | actives 1.1% (n = 66,000) | AID 1224903; in the data active means normalised signal below about 0.5
Target sequence (O95931 whole entry, looked up): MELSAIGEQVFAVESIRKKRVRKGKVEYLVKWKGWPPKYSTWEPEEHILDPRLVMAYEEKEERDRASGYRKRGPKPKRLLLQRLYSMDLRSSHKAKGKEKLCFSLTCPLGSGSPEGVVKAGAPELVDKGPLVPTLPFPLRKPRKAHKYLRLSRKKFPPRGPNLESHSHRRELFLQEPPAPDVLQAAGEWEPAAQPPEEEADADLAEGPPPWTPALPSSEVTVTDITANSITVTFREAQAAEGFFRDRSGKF
* marks the source's active call; other numbers are inactive results. The full list was thinned out, with hits kept by preference.

For COc1ccc(C2c3[nH]c4ccccc4c3CCN2C(=O)c2ccc(F)c(F)c2)cc1 (centres undefined) the results were CBX7 inh 0.648.
Screening COc1ccc(NC(CNS(=O)(=O)c2ccccc2)c2ccccc2)cc1 (centres undefined) returned CBX7 inh 0.294*.
`COc1ccc(Nc2cc(C(=O)NCC3CCCO3)c3ccccc3n2)c(OC)c1` (centres undefined) gave CBX7 inh 0.755.
For Cc1ccc2nsnc2c1NC(=O)c1cc(Cl)ccc1Cl the results were CBX7 inh 1.04.
`COc1cccc(OC)c1C(=O)Nc1cccc(-c2nc3cc(C)ccc3o2)c1` gave CBX7 inh 0.905.
Screening Cc1ccc(NCC(O)Cn2c3c(c4ccccc42)CCN(C)C3=O)cc1 (centres undefined) returned CBX7 inh 0.874.
`Cc1cc(NC(=O)CSc2nc(NCc3ccc(Cl)cc3)c3ccccc3n2)n[nH]1` gave CBX7 inh 0.831.
`CCOc1ccccc1NC(=O)CC1C(=O)Nc2ccccc2N1S(=O)(=O)c1ccc(C)cc1` (centres undefined) gave CBX7 inh 1.07.
For O=C(CCCn1c(=O)c2sccc2n(Cc2ccccc2F)c1=O)NCc1ccccc1 the results were CBX7 inh 0.927.
COc1ccc(CC(=O)Nc2c3c(nn2-c2ccc(C)cc2C)CSC3)cc1OC was read as CBX7 inh 1.03.
Screening Fc1cccc(Cl)c1-c1noc(-c2cc(-c3ccncc3)nc3ccccc23)n1 returned CBX7 inh 0.924.
`C=CCN(CC=C)S(=O)(=O)c1ccc(C(=O)Nc2nnc(-c3cc(OC)cc(OC)c3)o2)cc1` gave CBX7 inh 0.94.
`O=C(Nc1ccccc1)c1ccccc1OCC(O)CN1CCOCC1` (centres undefined) gave CBX7 inh 1.12.
COc1cccc(CNC(=O)CN2C(=O)COc3ccc(C(C)(C)C)cc32)c1 was read as CBX7 inh 0.777.
Screening COc1cc(OC)cc(C(=O)Nc2nc(-c3ccccn3)cs2)c1 returned CBX7 inh 0*.
For COCc1nnc(NC(=O)c2ccc(S(=O)(=O)N3CCOCC3)cc2)o1 the results were CBX7 inh 0.691.
COC(=O)c1nc2ccccc2n1Cc1ccc(C)cc1 was read as CBX7 inh 0.937.
`CC1CCN(c2oc(-c3ccccc3)nc2C#N)CC1` gave CBX7 inh 0.412*.
`COc1ccc(-c2nnc(NC(=O)c3ccc(S(=O)(=O)N4CCCC4)cc3)o2)c(OC)c1` gave CBX7 inh 0.828.
`CC(=O)c1c(C)nc2n(C)c3ccccc3n12` gave CBX7 inh 1.02.
Screening O=C(CS(=O)(=O)c1nc(-c2ccccc2)cn1-c1ccc(Cl)cc1)Nc1ccccc1F returned CBX7 inh 0.483*.
Screening COc1cccc(OC)c1C(=O)Nc1ccc(S(=O)(=O)Nc2nccs2)cc1 returned CBX7 inh 1.02.
`CCN(c1ccccc1)S(=O)(=O)c1ccc2[nH]cc(C(=O)NCC3CCCO3)c(=O)c2c1` (centres undefined) gave CBX7 inh 0.941.
Screening CCc1ccc2oc(-c3ccc(NC(=O)c4ncn[nH]4)cc3)nc2c1 returned CBX7 inh 0*.
For Cc1ccc2nc(Nc3ccc(C(=O)Nc4ccccc4Cl)cc3)nc(-c3ccccc3)c2c1 the results were CBX7 inh 1.36.
Screening O=c1[nH]c2ccc(NCc3ccc(OCc4ccc(Cl)cc4)cc3)cc2[nH]1 returned CBX7 inh 0.86.
O=C1CCCc2c1c1cc(CN3CCCCC3)ccc1n2CCN(Cc1ccccc1)Cc1ccccc1 was read as CBX7 inh 0.83.
CCSc1nnc(-c2ccc3[nH]c(C)c(C)c3c2)n1-c1ccccc1 was read as CBX7 inh 0.936.
Screening CCN(Cc1ccccc1)S(=O)(=O)c1ccc2oc(C(=O)O)c(C)c2c1 returned CBX7 inh 1.18.
Screening O=C(Nc1ccccn1)c1nc[nH]c1C(=O)O returned CBX7 inh 0.296*.
For COC(=O)c1cccc(CNCCc2c(C)[nH]c3ccc(OC)cc23)c1 the results were CBX7 inh 0.705.
O=C(Nc1nnc(C2CC2)o1)c1ccc(S(=O)(=O)N2CCCc3ccccc32)cc1 was read as CBX7 inh 0.694.
`O=C(c1ccccc1)c1ccc(-c2[nH]c(-c3cccc(Cl)c3)nc2-c2ccccc2)cc1` gave CBX7 inh 0.901.
COc1ccc2c(c1)c(CC(=O)NC1CC1)c(C)n2C(=O)c1ccc(Cl)cc1 was read as CBX7 inh 0.894.
For COc1ccccc1C(=O)N(Cc1ccc(N(C)C)cc1)C1CCS(=O)(=O)C1 (centres undefined) the results were CBX7 inh 1.1.
Screening Cc1ccc(S(=O)(=O)Nc2ccc3c(c2)ncn3C(C)(C)C)cc1 returned CBX7 inh 0.889.
COc1ccc(Br)c(-c2nc(-c3cccc(C(F)(F)F)c3)no2)c1 was read as CBX7 inh 1.17.
For Cc1cccc(-c2noc(-c3cc(-c4ccccc4)nc4ccccc34)n2)c1 the results were CBX7 inh 1.3.
For Cc1ccccc1NC(=O)c1nc[nH]c1C(=O)Nc1ccccc1C the results were CBX7 inh 0.74.
O=C(Nc1ccc(-c2noc(COc3ccc(Br)cc3)n2)cc1)c1cccnc1 was read as CBX7 inh 1.22.
`Cc1cc(C)cc(NC(=O)CSc2nccn2-c2ccccc2)c1` gave CBX7 inh 0.598.
For CCOc1ccc2nc(C)cc(Nc3ccc(Cl)cc3)c2c1 the results were CBX7 inh 0.854.
COc1ccc(-c2cc3c(n2-c2ccccc2)CC(C)(C)CC3=O)cc1 was read as CBX7 inh 0.788.
`COc1ccc(CNC(=O)CC2Oc3ccc(Cl)cc3NC2=O)cc1` (centres undefined) gave CBX7 inh 1.05.
Screening COCCCNC(=O)c1cc2c(-c3ccc(OC)c(OC)c3)nn(C)c2s1 returned CBX7 inh 1.03.
CCOC(=O)CC(NCc1ccncc1)c1cccs1 (centres undefined) was read as CBX7 inh 0.815.
Oc1cccc(-c2nc(-c3ccccc3)c(-c3ccc(F)cc3)[nH]2)c1 was read as CBX7 inh 0.348*.
For CCCn1c(=O)c(C(=O)NC(C)c2ccccc2)c(O)c2ccccc21 (centres undefined) the results were CBX7 inh 0.278*.
Screening O=C(O)c1c[nH]c2ccc(S(=O)(=O)NCc3ccccn3)cc2c1=O returned CBX7 inh 0.0209*.
Screening CCC1CCCCN1S(=O)(=O)c1ccc(C(=O)Nc2nnc(-c3ccc(OC)cc3)o2)cc1 (centres undefined) returned CBX7 inh 0.788.
`Cc1ccc(-c2csc(NC(=O)c3ccc(S(=O)(=O)N(C)c4ccccc4)cc3)n2)cc1` gave CBX7 inh 0.995.
CCn1cnc2cc(NCc3ccc(Cl)cc3Cl)ccc21 was read as CBX7 inh 0.848.
Cc1ccc(Nc2nnc(-c3ccc(C)c(S(=O)(=O)NC(C)(C)C)c3)c3ccccc23)cc1 was read as CBX7 inh 0.928.
Screening CC(C)(C)n1cnc2cc(NCc3ccccc3Cl)ccc21 returned CBX7 inh 0.399*.
`O=C(Nc1ccc2oc(-c3ccncc3)nc2c1)c1ccc(-c2ccc(Cl)cc2)o1` gave CBX7 inh 0.966.
`CCN(CC)CCCNC(=O)c1cc2c(-c3ccc(OC)c(OC)c3)nn(C)c2s1` gave CBX7 inh 1.05.

Source: PubChem BioAssay (Bradner/Qi Labs at DFCI)
